Laboratory results as given in ChEMBL document CHEMBL1157539, “Thousands of chemical starting points for antimalarial lead identification” (Nature, 2010).

tested on: HepG2; experiment: GSK_TCMDC: Percent inhibition of human HepG2 cell line. Test compounds present at 10uM.; format: functional

In order of falling Inhibition:
1. CCN(CC)CCN(Cc1ccc(-c2ccc(C(F)(F)F)cc2)cc1)C(=O)Cn1c(SCc2ccc(F)c(F)c2F)nc(=O)c2c1CCC2.O=C(O)C(O)C(O)C(=O)O  100%
2. O=C(Nc1cccc(-c2cccc(-c3nc4cc(F)ccc4[nH]3)c2)c1)Nc1ccc(F)c(F)c1F  83%
3. COc1cccc(COCC(O)CN(CCc2ccccn2)C(=O)c2ccccc2F)c1 (stereo unspecified)  61%
4. CN(c1ccc2c(c1)nc(NCc1ccccc1)n2C)c1ccnc(Nc2ccc(CS(C)(=O)=O)cc2)n1.Cl  61%
5. O=C(Nc1ccc(-c2csc(-c3nc4ccccc4[nH]3)c2)cc1)Nc1ccsc1  50%
6. CCC[C@@H]([C@@H](CC1CCCCC1)C(=O)N[C@H](C(=O)Nc1nccs1)C(C)(C)SCCNC(=O)OCC)N(O)C=O  45%
7. FC(F)(F)c1ccc2[nH]c(-c3ccc(-c4ccc(CNCc5cnn(-c6ccccc6)n5)cc4)cc3)nc2c1.O=C(O)C(F)(F)F  35%
8. Fc1ccc2[nH]c(-c3cccc(-c4ccc(CN5CCN(CCN6CCOCC6)CC5)cc4)c3)nc2c1.O=C(O)C(F)(F)F  30%
9. CN1CCN(CCc2ccc3nc(-c4csc(Cc5cc(Cl)ccc5OCc5ccccc5)n4)[nH]c3c2)CC1  30%
10. COc1ccc(CCn2c(=N)c(C(=O)NCc3ccccc3)cc3c(=O)n4cccc(C)c4nc32)cc1  29%
11. CN1CCCN(Cc2ccc(-c3cccc(NC(=O)c4ccc(C#N)cc4)c3)cc2)CC1.O=C(O)C(F)(F)F  29%
12. O=C(NCC1CCC(CNCCCc2ccccc2)CC1)Nc1ccc(Cl)c(Cl)c1 (stereo unspecified)  26%
13. CN1CCC(Oc2cc(NC(=O)Nc3ccc(-c4ccncc4)c(Cl)c3)ccc2Cl)CC1  23%
14. CNC(=O)c1cnc(Nc2ccc(N3CCN(C)CC3)cc2)nc1Nc1cccc(OC)c1.O=C(O)C(F)(F)F  19%
15. COc1ccc(NC(=O)/C=C/c2ccccc2Cl)cc1OCCN1CCC(N2CCN(C)CC2)CC1  19%
16. Oc1ccc(CCNc2nc(NCc3ccccc3-c3ccc(C(F)(F)F)cc3)nc(N3CCNCC3)n2)cc1  17%
17. Cc1cccc(Cn2c(Cc3ccccc3)nnc2Sc2ccc([N+](=O)[O-])c(C#N)c2)c1  17%
18. CN1CCC(N2CCN(c3ccc4c(=O)nc(CCc5cccc(F)c5F)n(CC(=O)N(C)Cc5ccc(-c6ccc(C(F)(F)F)cc6)cc5)c4n3)CC2)CC1.O=C(O)C(O)C(O)C(=O)O  15%
19. CN(C)CCNCc1ccc(-c2ccc3c(Nc4ccc(Cl)cc4F)ccnc3c2)o1  14%
20. COc1ccc(C2=C(Nc3ccc4oc5ccccc5c4c3)c3ccccc3C2=O)cc1  9%
21. O=C(/C=C/c1ccc(Cl)c(Cl)c1)NCCCCCN1CCC(NC(=O)c2ccc3ccccc3c2)CC1  8%
22. COc1ccc(CCN(C)CCOc2ccc(NC(=O)c3cc(SC)cc4c(=O)c5ccccc5[nH]c34)cc2)cc1OC  7%
23. Cc1csc(-c2nc(NCCc3c(C)noc3C)ncc2-c2ccsc2)n1  6%
24. N#Cc1cccc(NC(=O)Nc2cccc(OC3CCN(Cc4ccccc4)CC3)c2)c1.O=C(O)C(F)(F)F  5%
25. Cc1ccc(Nc2ccnc(Nc3ccc(C)c(F)c3)n2)cc1O.Cl  4%
26. Cc1ccc(CNC(=O)[C@H](CCCN)Nc2cc(C)nc(Nc3ccccc3)n2)cc1.O=C(O)C(F)(F)F  0%
